Results taken from PubChem BioAssay (Tox21).
Records with an inconclusive call do not appear. Activity calls are given as the source filed them. Calls follow the shape of the dose curve; as a rule, active = well fitted cell-killing curve with a large enough effect in the repeat runs; inconclusive = weak or mixed curves, or effect the other way; inactive = flat fitted curve, though single readings scatter.

Test: qHTS assay to identify small molecule that activate the aryl hydrocarbon receptor (AhR) signaling pathway - cell viability counter screen (AID 743086);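 also: HepG2 liver cells carrying the AhR DRE luciferase reporter; nearly all actives have a fitted effect of over 45% in size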
Settings: HepG2-AhR-luc viability, CellTiter-Fluor, 24 h; series mostly up to 70.3 µM
Source text: U.S. Tox21 Program National Center for Advancing Translational Sciences [NCATS] NIH Chemical Genomics Center [NCGC] U.S. Environmental Protection Agency [EPA] National Institutes of Environmental Health Sciences [NIEHS] National Toxicology Program [NTP] U.S. Food and Drug Administration [FDA] Tox21 Assay overview: The Aryl hydrocarbon Receptor (AhR), a member of the family of basic helix-loop-helix transcription factors, is crucial to adaptive responses to environmental changes. AhR mediates cellular responses to environmental pollutants such as aromatic hydrocarbons through induction of phase I and II enzymes but also interacts with other nuclear receptor signaling pathways A cell based HepG2-AhR-luc assay (HG2L7.5c1 cell line, developed by Dr. Michael S. Denison, University of California at Davis) was used to assess the activation of AhR. HepG2 (human hepatocellular carcinoma) cells were stably transfected with an Ah receptor-responsive firefly luciferase reporter gene plasmid containing 20 dioxin responsive elements and luciferase reporter gene. Increased luciferase activity can be used to identify the compounds that induce AhR activation. The cytotoxicity of the compounds screened against the HepG2-AhR-luc cell line was tested in parallel by measuring the cell viability using CellTiter-Fluor assay in the same wells.
Tox21 Assay Protocol Summary: 4000 cells in 5 uL/well were dispensed into white wall/solid bottom 1536-well plates using a Multidrop Combi (Thermo Fisher Scientific Inc., Waltham, MA) dispenser. After the assay plates were incubated at 37C for 5 h, 23 nL of compound or DMSO vehicle was transferred to the assay plates by a pintool station (Kalypsys, San Diego, CA). The plates were incubated at 37C for 24 hr. For cell viability measurement, 1 ul/well of CellTiter-Fluor reagent (Promega, Madison, WI) was added into the assay plates using a Flying Reagent Dispenser (FRD) (Aurora Discovery, CA),and then the assay plates were incubated at 37C for 30 min. The fluorescence intensity in the plates was measured using a ViewLux plate reader (PerkinElmer, Shelton, CT), followed by the addition of 4 uL of ONE-Glo Luciferase Assay reagent (Promega) using an FRD (Aurora Discovery). After the assay plates were incubated at room temperature for 30 min, luminescence intensity was measured using a ViewLux plate reader (Perkin Elmer).

**Q.** For `O=C(O)c1ccccc1C(c1ccc(O)cc1)c1ccc(O)cc1`, which outcome is on record?
**A.** inactive

**Q.** For `CC(=O)OCC(=O)[C@@]12N=C(C)O[C@@H]1C[C@H]1[C@@H]3CCC4=CC(=O)C=C[C@]4(C)[C@H]3[C@@H](O)C[C@@]12C`, which outcome is on record?
**A.** inactive

**Q.** Which outcome does the source give for `OC[C@H]1O[C@@](CO)(O[C@H]2O[C@H](CO)[C@@H](O)[C@H](O)[C@H]2O)[C@@H](O)[C@@H]1O` here?
**A.** inactive

**Q.** For `CCCCC(CC)CO` (stereo not given), which outcome is on record?
**A.** inactive

**Q.** Which outcome does the source give for `C[Si](O[Si](C)(C)C)O[Si](C)(C)C` here?
**A.** inactive

**Q.** For `COc1ccc(NC(C)=O)cc1N`, which outcome is on record?
**A.** inactive

**Q.** Which outcome does the source give for `CCCCCCCC(=O)OC` here?
**A.** inactive

**Q.** With `c1ccc(OCCOc2ccccc2)cc1` as the compound, how does the outcome read?
**A.** inactive

**Q.** For `c1ccc2c(c1)ccc1ccccc12`, which outcome is on record?
**A.** inactive

**Q.** With `c1c[nH]cn1` as the compound, how does the outcome read?
**A.** inactive

**Q.** Which outcome does the source give for `CC(C)c1ccc(S(=O)(=O)O)cc1` here?
**A.** inactive

**Q.** With `CCCCC(CC)COC(=O)CS` (stereo not given) as the compound, how does the outcome read?
**A.** inactive

**Q.** Which outcome does the source give for `COc1cc(Cc2cnc(N)nc2N)cc(OC)c1OC` here?
**A.** inactive

**Q.** For `CCCCOC(=O)COc1ccc(Cl)cc1Cl`, which outcome is on record?
**A.** inactive

**Q.** With `O=C(O)CC(C(=O)O)C(CC(=O)O)C(=O)O` (stereo not given) as the compound, how does the outcome read?
**A.** inactive

**Q.** With `CC(C)(C)[C@@H](O)[C@@H](Cc1ccc(Cl)cc1)n1cncn1` as the compound, how does the outcome read?
**A.** inactive

**Q.** For `CCOC(=O)NNc1nncc2ccccc12`, which outcome is on record?
**A.** inactive

**Q.** Which outcome does the source give for `Nc1ccccc1[N+](=O)[O-]` here?
**A.** inactive

**Q.** For `CCCCCCOCCO`, which outcome is on record?
**A.** inactive

**Q.** Which outcome does the source give for `O=C(O)CCCCCCCCCCC(=O)O` here?
**A.** inactive

**Q.** With `O=C(O)[C@H](O)[C@@H](O)[C@H](O)[C@H](O)CO` as the compound, how does the outcome read?
**A.** inactive

**Q.** Which outcome does the source give for `ON=C1CCCCC1` here?
**A.** inactive

**Q.** Which outcome does the source give for `O=c1[nH]c(=O)n([C@H]2C[C@H](O)[C@@H](CO)O2)cc1Br` here?
**A.** inactive

**Q.** With `CCCCCCCCCCCCCCO` as the compound, how does the outcome read?
**A.** inactive

**Q.** For `FC(F)(F)c1ccc(Cl)c(Cl)c1`, which outcome is on record?
**A.** inactive

**Q.** With `O=C(O)c1cc(=O)c2c(OCC(O)COc3cccc4oc(C(=O)O)cc(=O)c34)cccc2o1` as the compound, how does the outcome read?
**A.** inactive

**Q.** For `CCc1ccc(CCOc2ccc(CC3SC(=O)NC3=O)cc2)nc1` (stereo not given), which outcome is on record?
**A.** inactive

**Q.** For `CC1=C(C)S(=O)(=O)CCS1(=O)=O`, which outcome is on record?
**A.** inactive

**Q.** With `C=C(C)C(=O)OCCOCCOCCOC(=O)C(=C)C` as the compound, how does the outcome read?
**A.** inactive

**Q.** For `CN(C)CCOCCN(C)C`, which outcome is on record?
**A.** inactive

**Q.** Which outcome does the source give for `CC(=O)Nc1ccccc1` here?
**A.** inactive

**Q.** For `CCCCCCCCCCCCc1ccccc1`, which outcome is on record?
**A.** inactive

**Q.** Which outcome does the source give for `CCC(O)OC(O)CC` (stereo not given) here?
**A.** inactive

**Q.** For `Cc1cccc(O)c1`, which outcome is on record?
**A.** inactive

**Q.** With `Cc1ccc(S(N)(=O)=O)cc1` as the compound, how does the outcome read?
**A.** inactive

**Q.** With `COS(C)(=O)=O` as the compound, how does the outcome read?
**A.** inactive

**Q.** With `CC1=CCC2CC1C2(C)C` (stereo not given) as the compound, how does the outcome read?
**A.** inactive

**Q.** With `CCCCCOC(C)=O` as the compound, how does the outcome read?
**A.** inactive

**Q.** For `O=S1(=O)CC=CC1`, which outcome is on record?
**A.** inactive

**Q.** For `N[C@@H](Cc1cc(I)c(Oc2cc(I)c(O)c(I)c2)c(I)c1)C(=O)O`, which outcome is on record?
**A.** inactive
